FBW7 activator – human FBW7 E3 ligase activation, primary screen. Q969H0. AlphaScreen FBW7–phospho-cyclin E peptide binding, activator screen. normalized activity (activation), % at 26.1 µM. 0.13% of 650,000 active; in the data active = normalized activity above about 1.9%;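 note: purified mutant Fbw7 with reduced substrate affinity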
Target sequence (Q969H0 whole entry, looked up): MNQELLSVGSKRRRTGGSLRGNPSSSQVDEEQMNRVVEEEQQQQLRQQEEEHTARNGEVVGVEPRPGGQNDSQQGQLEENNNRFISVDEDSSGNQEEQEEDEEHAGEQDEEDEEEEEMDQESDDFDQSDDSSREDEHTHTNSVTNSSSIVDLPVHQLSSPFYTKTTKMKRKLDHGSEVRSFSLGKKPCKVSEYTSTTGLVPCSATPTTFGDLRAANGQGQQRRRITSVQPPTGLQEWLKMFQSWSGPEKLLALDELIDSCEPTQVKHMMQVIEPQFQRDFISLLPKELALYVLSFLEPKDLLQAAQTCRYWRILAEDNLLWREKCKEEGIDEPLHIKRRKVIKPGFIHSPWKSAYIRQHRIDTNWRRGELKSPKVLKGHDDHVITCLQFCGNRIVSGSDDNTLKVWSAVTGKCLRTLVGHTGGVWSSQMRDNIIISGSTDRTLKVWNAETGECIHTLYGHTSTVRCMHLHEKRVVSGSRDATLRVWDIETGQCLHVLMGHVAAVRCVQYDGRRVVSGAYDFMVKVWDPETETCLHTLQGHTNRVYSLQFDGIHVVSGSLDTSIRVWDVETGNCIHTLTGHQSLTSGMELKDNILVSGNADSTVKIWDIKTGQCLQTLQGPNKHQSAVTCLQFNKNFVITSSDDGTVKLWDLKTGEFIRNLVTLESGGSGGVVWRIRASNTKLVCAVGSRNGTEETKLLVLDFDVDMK
TEAD-YAP block – TEAD-YAP interaction inhibition; 1.4% of 640,000 active; HEK-TIYL cells, TEAD-Gal4/YAP UAS-luciferase luminescence; inhibition, % at 9.12 µM; AID 1259422; in the data active = inhibition above about 32%
GPR151 ag – activates the human receptor GPR151; Q8TDV0; PathHunter beta-arrestin GPR151 cells, luminescence; activation, % at 11.2 µM; 1% of 650,000 active; in the data active = activation above about 4.9%
MITF inh – inhibitors of human MITF; O75030; inhibition, % at 2.6 µM; 0.91% of 650,000 active; AlphaScreen MITF homodimerization, bead proximity signal; in the data active = inhibition above about 50%
Numbers stand for hits; 0 = inactive; - = no result shown. Rows were chosen to be rich in hits. Some 3.4% of all compounds tested hit in one or more screens of this group.

SMILES	FBW7 activator	TEAD-YAP block	GPR151 ag	MITF inh
COc1cc2[nH]c(=S)nc(Nc3ccncc3)c2cc1OC	0	0	0	0
Nc1cc2c3c(c1)C(c1ccccc1)CCN3CCC2c1ccccc1 (configuration not stated)	6.3	0	0	0
CCOC(=O)N1CCc2c(sc(NC(=O)c3ccccc3[N+](=O)[O-])c2C#N)C1	0	53	0	0
O=C1CCCN1CCCNc1nc(Nc2ccncc2)nc2c1ncn2-c1ccccc1	0	55	0	0
Cc1ccc(C)n1-c1ccc(C(=O)NCC(=O)O)cc1	0	0	0	66.2
CCCS(=O)(=O)N1CCN(C2Cc3ccccc3C2)CC1	0	0	0	0
CCOC(=O)C1=CN(Cc2ccc(Cl)cc2)C=C(C(=O)OCC)C1c1ccccc1OC(C)C	0	0	0	0
c1cnc2ccc(Nc3nc(Nc4ccc(N5CCOCC5)cc4)c4[nH]cnc4n3)cc2c1	0	80	0	0
Cc1c(-c2cccc(NC(=O)C(C)(C)Oc3ccc(Cl)cc3)c2)nc2ncccn12	0	0	0	0
OCc1cccc(-c2cnn3c(NCCc4cccnc4)ccnc23)c1	0	89.5	0	0
CC(CCc1ccccc1)Nc1ncnc2sccc12 (configuration not stated)	0	51	0	0
COc1ccc(Cl)cc1C(=O)Nc1ccc(Nc2cc(-n3cccn3)ncn2)cc1	0	0	0	0
CN(C)c1ccc(CN2CCC(C(N)=O)CC2)cc1	0	0	0	75.9
CCCCN1CCC(Nc2ccccc2)(C(N)=O)CC1	0	0	0	0
O=C(CSc1nnc2ccc(-c3cccnc3)nn12)N1CCCc2ccccc21	1.9	0	0	0
CN1CCN(c2ccc([N+](=O)[O-])cc2C(=O)c2ccc(Cl)cc2)CC1	0	41.4	0	0
COCCNc1c2c(c(C#N)c3nc4ccccc4n13)CCC2	0	0	0	0
CC1=NN(c2cccc(Cl)c2)C(=O)/C1=C\c1ccc2c(c1)OCO2	0	0	0	0
COc1cccc(C2C(C(C)=O)C(=O)CC(C)(O)C2C(C)=O)c1 (configuration not stated)	0	0	0	0
Cc1ccc(-c2c3c(nc4sc(C(=O)c5ccc(Cl)cc5)c(N)c24)CCCC3)o1	0	0	0	0
Cc1ccccc1-c1cnnc(NCc2cc(-c3ccccc3)on2)n1	0	0	0	0
COc1cc(Nc2nc3c(NCCc4ccc(O)cc4)ncnc3n2C(C)C)cc(OC)c1OC	0	32	0	0
Clc1ccc(-c2cn3c4ccccc4nc3n2CCNC2CCCCC2)cc1	0	0	0	0
CCOC(=O)CSc1ncnc2scc(-c3ccc(F)cc3)c12	2.4	0	0	0
Cc1ccc(C(=O)c2c(C)[n+](-c3ccccc3)c3scc(C)n23)cc1	0	34.4	0	0
SMILES	FBW7 activator	TEAD-YAP block	GPR151 ag	MITF inh
CC(C)c1ccc(NC(=O)COc2ccc(C(C)C)cc2)cc1	0	0	0	0
CCOc1ccccc1OCCN1CC(C)OC(C)C1 (configuration not stated)	0	0	0	0
O=C(O)c1cccc(N2N=C(c3ccccc3)CC2=O)c1	0	0	0	0
COc1ccc(CNCc2c(C(=O)O)n(Cc3ccc(F)cc3)c3cc(OC)ccc23)cc1	0	0	0	0
Cc1ccc(CN(Cc2cccnc2)C(=S)Nc2cccc(C(F)(F)F)c2)cc1	0	0	0	0
COc1ccc(CCNc2nc(Nc3cccnc3)nc3c2ncn3-c2ccsc2)cc1	0	65	0	0
CCC(C)Nc1ncnc2ccccc12 (configuration not stated)	0	38.6	0	0
O=C1N(Cc2cccnc2)C[C@@H]2C[C@@H](c3ccc(Oc4ncccn4)cc3)N3CCC[C@@]123	0	0	0	0
Cc1ncc(CO)c(/C=N/Nc2ccc3ccccc3n2)c1O	0	52	0	0
C=CCOc1ccc(NC(=O)C(=O)NCCCN2CCOCC2)cc1	0	0	0	0
CC(=O)N(Cc1cccnc1)Cc1cc2ccccc2[nH]c1=O	0	0	0	0
CC(=O)Oc1cccc(N2Cc3ccccc3C2=O)c1	0	73	0	0
Cc1cccc(OCC(=O)Nc2ccc(S(=O)(=O)NC(C)(C)C)cc2)c1	0	0	0	0
CC(=O)NC(CC(=O)O)C(=O)O (configuration not stated)	0	0	0	0
O=C1NC(=O)N(c2ccccc2)C(=O)/C1=C\c1ccc(I)o1	0	0	0	74
COc1cc(Cc2nccc3cc(OC)c(OC)cc23)c(NC(=O)c2ccccc2SC)cc1OC	0	0	0	0
O=c1cc2oc3cc(O)c(O)cc3c(-c3ccc([N+](=O)[O-])cc3)c-2cc1O	0	0	0	97.0
CC(C)n1cnc2c(NCc3nc4ccccc4[nH]3)nc(Nc3cccc(N(C)C)c3)nc21	0	43	0	0
CC(=O)Nc1ccc(Nc2nc(N3CCC(N4CCOCC4)CC3)nc3c2ncn3-c2ccsc2)cc1	0	46	0	0
O=c1[nH]c(/C=C/c2ccc3c(c2)OCO3)nc2ccccc12	0	56.1	0	0
COc1ccc(C(C)C)cc1-c1cnn2ccc(NCc3ccncc3)nc12	0	0	0	0
CC(=O)NC(=S)Nc1ccc(Br)c(C)n1	0	0	0	0
CCCCC[C@H](O)/C=C/[C@H]1[C@H](O)CC(=O)[C@@H]1CCCCC(=O)O	-	-	0	0
COc1ccc(-c2csc3ncnc(NCCO)c23)cc1	0	38	0	0
Cc1cc(C(=O)CCl)c(C)n1CC1CCCO1 (configuration not stated)	0	0	0	0
SMILES	FBW7 activator	TEAD-YAP block	GPR151 ag	MITF inh
O=C1CCCN1CCCNc1nc(Nc2ccc3ncccc3c2)nc2c1ncn2-c1ccccc1	0	72	0	0
CC(C)n1c2c(=O)n(C)c(=O)n(C)c2n2c(-c3ccc(Br)cc3)nnc12	0	0	0	0
Cc1nc2c(c(C)c1CCC(=O)N1CCCCCC1)c(=O)n(C)c(=O)n2C	0	51	0	0
COc1ccc(CCNc2c(C)c(C)nc3ncnn23)cc1	0	60	0	0
CCC(=O)NC(c1ccccc1Cl)c1cc(Cl)c2cccnc2c1O (configuration not stated)	0	50.3	0	0
O=C(O)c1ccc(Nc2nc(-c3ccc(O)c(O)c3)cs2)cc1	0	0	0	91.5
O=C(Nc1ccc2c3c(cccc13)CC2)c1cc(Br)ccc1Cl	0	55.0	0	0
O=C(Nc1cccc(O)c1)c1cc(-c2ccc(F)cc2)on1	0	89	0	0
CCOc1ccc(S(=O)(=O)N2c3ccc(C)cc3C(C)=CC2(C)C)cc1	0	64.5	0	0
Cc1nn2c(N)c(-c3ccc(Cl)cc3)cnc2c1-c1ccccc1	0	0	0	0
C[C@@H](Nc1nc(-c2cccc3cccnc23)cnc1N)c1ccccc1	0	0	0	0

Compound activity deposited in PubChem BioAssay by The Scripps Research Institute Molecular Screening Center.
